Screens from PubChem BioAssay.
In the library only some 21% were active in any assay of this set; here they are far more common.
Pf growth 48h – inhibits P. falciparum growth in the first generation, 48 h. 310,000 tested, 5.9% active. P. falciparum luciferase growth in erythrocytes, 48 h. Potency, µM (series often up to 28.7 µM), without a hit: at the top dose activity change, negative = inhibition, most hits filed as inhibitors; note: potency is the fitted concentration of half-maximal effect; % is set by controls: 0 for no effect and ±100 for the full control effect
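In quantitative HTS format, infected erythrocytes bearing luciferase-reporter parasites were treated for a single generation at 37 C. Luminescence after adding detection reagent served as the growth measure.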
Cycloheximide cs – affects cycloheximide protein synthesis inhibition readout, counter-screen | max response, % | cell reporter, cycloheximide protein synthesis inhibition counterscreen | AID 2314 | 300,000 tested, 12% active; in the data active = max response mostly above about 13%, no sharp cut-off; inactive = mostly below about 14%; note: read at 38.3 µM for the half of the compounds with a filed dose; 0% is about no effect
Shiga inhibitor – blocks Shiga toxin action in Vero cells | AID 2315 | Vero cells, Shiga toxin protein synthesis inhibition reporter | 290,000 tested, 9.2% active | inhibition, % at 38.7 µM; in the data active = inhibition mostly above about 28%, no sharp cut-off; inactive = mostly below about 43%; note: 0% is about no effect
Pf growth 96h – P. falciparum growth inhibition at 96 hours; P. falciparum luciferase reporter growth, 96 h; Potency, µM (highest dose often 28.7 µM), inactives show at the highest dose activity change, negative = inhibition, usual class: inhibitors; 320,000 tested, 6.9% active; AID 504834; note: potency is the fitted concentration of half-maximal effect; % is set by controls: 0 for no effect and ±100 for the full control effect
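P. falciparum expressing integrated firefly luciferase grown in erythrocytes (2% hematocrit, 0.05% parasitemia final) with compounds for 96 hours at 37 C, 5% CO2. Growth inhibition read as loss of luminescence after adding luciferase detection reagent.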
Starred values were filed as active, the others as inactive; u = inconclusive; x = not tested or not shown; [ ] = dose if it differs, or a comment. Unless noted, calls come from the whole dose curve; as a rule, active = well fitted inhibition curve with a large enough effect; inconclusive = small, poorly fitted or top-dose-only effect, or another doubt; inactive = no such curve, though single readings can be large or run the other way.

SMILES | Pf growth 48h | Cycloheximide cs | Shiga inhibitor | Pf growth 96h
CCn1nc(C)c(C(=O)Nc2cc(Oc3cc(C)cc(C)c3)cc([N+](=O)[O-])c2)c1C | u | -1.0 | -18.5 | 11.7µM*
Cc1ccc(NC(=O)c2nn(C34CC5CC(CC(C5)C3)C4)cc2[N+](=O)[O-])cc1 | u | 18.1 | 61.7 | 1.47µM*
Cn1c(NC(=O)c2ccc(Cl)cc2Cl)cc(=O)n(C)c1=O | x | -4.9 | 17.9 | u
C/C=C(\C)C(=O)O[C@H](c1cc2ccc(=O)oc2cc1OC)[C@@H](O)C(C)(C)O | 20.4% | x | x | 24.7%
O=C(COC(=O)c1ccc(Cl)cc1Cl)Nc1cccc(S(=O)(=O)NC2=NCCC2)c1 | 1.9% | x | x | 15.4%
COc1ccc(NC(=O)N2CCN(C(=O)C(Cc3ccc(F)cc3)NC(C)=O)CC2)cc1 (configuration not stated) | 3.9% | 9.7* | 35.2 | 26.6%
O=C(N/N=C1/CCSC1)c1cccc([N+](=O)[O-])c1 | -8.1% | -1.4 | 49.9* | 7.9%
N#CCN=C(c1ccccc1)c1ccccc1 | 36.5% | x | x | 37.7%
O=C1CCCC/C1=C/Nc1cccc(C(F)(F)F)c1 | 28.8% | 47.9* | 50.4* | u
CCN(CC)C(=O)CSc1nc2c(sc(=S)n2-c2ccccc2)c(=O)n1-c1ccccc1OC | 8.28µM* | -2.1 | -2.0 | -0.5%
COc1cc([N+](=O)[O-])ccc1NC(=O)NCc1ccccn1 | -2.4% | 12.3* | 3.7 | 16.4%
O=C(Nc1nc(-c2ccccn2)cs1)c1ccc(Br)s1 | u | 9.8 | -3.8 | x
O=C(COC(=O)c1cccc(-n2cnnn2)c1)c1ccccc1 | 33.7% | 20.3* | 30.7* | 63.1%
COc1ccc(C2CC(=O)N(C)c3ccccc3S2)cc1 (configuration not stated) | 53.1% | 38.1* | 123.6* | -15.4%
O=C(CSc1nncc2ccccc12)Nc1ccccc1 | u | 13.4 | -6.9 | -6.5%
COc1ccc(NC(=O)CSc2nc3ccccc3cc2Cc2ccccc2)cc1 | u | 1.6 | -5.5 | u
CCn1nc(C(=O)OCC(=O)Nc2nc(-c3ccc(OC)cc3)cs2)c2ccccc2c1=O | 177.9% | 46.4* | 49.8* | 245.7%
C[N+]1(C2CCC3CCCC2C3O)CCCCC1 (configuration not stated) | -11.9% | -5.0 | -12.6 | 37.8%
O=C(CN1C(=O)CSc2ccc(S(=O)(=O)N3CCOCC3)cc21)NCc1ccc(Cl)cc1 | -2.5% | 2.5 | -8.3 | u
O=S(=O)(c1cccc2nsnc12)N1CCNCC1 | 18.1% | -2.2 | 6.3 | 47.5%
COc1ccc(S(=O)(=O)N2CCOCC2)cc1NC(=O)c1cccs1 | 8.1% | x | x | -1.5%
O=C(c1nc2ccccn2c1CNCCOc1cccnc1)N1CCOCC1 | 17.6% | -1.7 | 17.6 | u
CC(=O)c1ccccc1-c1csc2ncnc(Sc3nnnn3C)c12 | 11.7µM* | x | x | 4.15µM*
Cc1cc(Oc2ccc(Cl)cc2)nc(-c2ccccc2O)n1 | -15.8% | 1.7 | 8.1 | u
CCSc1nc2nn(-c3ccccc3)c(=O)c-2c2n1CCCCC2 | -18.8% | 0.9 | -12.7 | x
SMILES | Pf growth 48h | Cycloheximide cs | Shiga inhibitor | Pf growth 96h
O=C(c1ccc(F)cc1)C1CCN(CCn2c(=S)[nH]c3ccccc3c2=O)CC1 | 3.79µM* | -1.6 | -2.1 | 4.26µM*
O=C(Nc1ccc(F)cc1)C(c1ccccc1)N1CCN(S(=O)(=O)c2ccc3ccccc3c2)CC1 (configuration not stated) | 13.1µM* | -0.6 | -6.3 | 0.0%
Cc1ccc2occ(CN3CCN(Cc4ccccc4)CC3)c(=O)c2c1 | 59.0% | 41.6* | 61.4* | 134.1%
CS(=O)(=O)Nc1ccccc1C(=O)Nc1ccc2c(c1)OCCO2 | 32.9% | 15.2* | 46.3 | 52.5%
Cc1c(O[C@@H]2O[C@H](CO)[C@@H](O)[C@H](O)[C@H]2O)ccc2c1oc(=O)c1ccccc12 | -11.3%[0.00184 µM] | 15.3* | 47.9 | -13.5%
O=C1COc2ccc(OCc3ccc(F)cc3)cc21 | 118.3% | 51.0* | 100.9* | 30.6%
CCOc1ccc2[nH]c3nc(SCC(=O)NC4CC4)nnc3c2c1 | 0.5% | -0.2 | -8.3 | -2.1%
CCC(C)NC(=O)CSC1=Nc2ccccc2C2=NC(CC(=O)NCc3ccccc3)C(=O)N12 (configuration not stated) | 9.28µM* | -2.1 | -0.9 | -0.8%
C/C(=N\NC(=O)c1cccc(Cl)c1)c1cccc(NC(=O)C(C)C)c1 | -9.7% | 30.4* | 46.1* | u
CC1CCN(C(=S)NC(=O)c2cccc([N+](=O)[O-])c2)CC1 | -26.6% | -3.3 | -12.6 | u
O=C(CCNC(=O)c1ccc(Br)cc1)NCc1ccccn1 | 2.8% | x | x | 1.7%
Cc1cccc(N2N=C(C(=O)O)CCC2=O)c1 | 9.28µM* | 1.2 | -7.7 | u
COc1ccc(NC(=O)C2CCN(S(=O)(=O)c3ccc4c(c3)NC(=O)C(C)S4)CC2)cc1 (configuration not stated) | 9.28µM* | -1.9 | -7.7 | -13.1%
Cc1ccccc1CSc1nnc(-c2ccncc2)o1 | -22.2% | 13.1* | 39.1 | 29.0%
Cc1cc(C(=O)NCc2ccc(F)cc2)c2ccccc2n1 | 2.0% | 8.9 | -4.7 | 9.5%
CCc1nnc(NC(=O)C(c2ccccc2)c2ccccc2)s1 | u | -4.4 | -3.3 | u
COc1ccc(CC2(CO)CCN(Cc3cccnc3)CC2)cc1 | 10.4µM* | 38.5* | 32.7 | -17.8%
Cc1ccc2nc(NC(=O)C(NS(=O)(=O)c3cccc4nsnc34)C(C)C)sc2c1 (configuration not stated) | x | -8.1 | -12.4 | -15.9%
Cc1ccc(/C=N\NC(=O)CNC(=O)C23CC4CC(CC(C4)C2)C3)o1 | 16.2% | 3.0 | -4.6 | 20.3%
COc1ccccc1NC(=O)Nc1ccc(N2CCOCC2)cc1 | 50.1% | 50.9* | 84.1* | 182.8%
O=C(COc1ccccc1Cl)N1CCCC(N2CCN(c3ccc(F)cc3)CC2)C1 (configuration not stated) | 11.7µM* | 0.9 | 9.3 | 8.28µM*
CCCCNC(=O)CNC(=O)c1nn(-c2ccc(OC)cc2)c(=O)c2ccccc12 | x | -2.7 | -4.7 | u
Cc1ccc(S(=O)(=O)N2CCCC2)cc1C(=O)O | 27.8% | 1.2 | -7.8 | x
Cc1cc(N2CCCCC2)n2nc(C)c(-c3ccccc3)c2n1 | u | 6.3 | 48.7 | u
CN1C(=O)N(C)C(NC(=O)Nc2ccccc2)C1NC(=O)Nc1ccccc1 (configuration not stated) | -3.6% | 3.2 | -10.1 | 2.33µM*
